Compounds with a hit are over-represented: about 21% of the library has one in this group of screens.
NS1 function inh: qHTS Assay for Inhibitors of Influenza NS1 Protein Function; Potency, µM (top dose mostly 46.1 µM), without a hit: top-dose activity, positive = more growth; 0.4% of 270,000 active; calls by dose curve; note: potency is the fitted concentration of half-maximal effect; actives are rising curves; nearly all actives have a fitted effect of over 50% in size
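Recovery from NS1-induced slow growth read by OD600 in budding yeast switched to galactose assay medium (pH 6.0, -URA) at 1:100 dilution. Compound 23 nl per well; the matching strain lacking NS1 serves as control.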
Shiga toxin inh: A qHTS for Small Molecule Inhibitors of Shiga Toxin; 9.2% of 290,000 active; inhibition, % at 38.7 µM; AID 2315, 2010; Vero cells, Shiga toxin protein synthesis inhibition reporter; in the data active = inhibition mostly above about 28%, no sharp cut-off; inactive = mostly below about 43%; note: 0% is about no effect
Pf growth 96h: Primary qHTS for delayed death inhibitors of the malarial parasite plastid, 96 hour incubation; P. falciparum luciferase reporter growth, 96 h; Potency, µM (highest dose often 28.7 µM), for the others: top-dose activity change, negative = inhibition, usual class: inhibitors; 6.9% of 320,000 active; note: potency is the fitted concentration of half-maximal effect; % is set by controls: 0 for no effect and ±100 for the full control effect
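Compounds incubated with erythrocytes infected by luciferase-expressing P. falciparum (2% hematocrit, 0.05% parasitemia final) for 96 hours, 37 C in 5% CO2. Growth inhibition scored as decreased luciferase luminescence.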
Pf growth 48h: Primary qHTS for delayed death inhibitors of the malarial parasite plastid, 48 hour incubation; P. falciparum luciferase growth in erythrocytes, 48 h; Potency, µM (titrated, usually from 28.7 µM), for the others: top-dose activity change, negative = inhibition, hits mostly inhibitors; 5.9% of 310,000 active; AID 504832, 2011; note: potency is the fitted concentration of half-maximal effect; % is set by controls: 0 for no effect and ±100 for the full control effect
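Here the parasites carry a stable luciferase gene and grow inside erythrocytes in Albumax-based RPMI medium with compound for one erythrocytic cycle. Activity is scored as loss of luminescent signal.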
CHX counter: Cycloheximide Counterscreen for Small Molecule Inhibitors of Shiga Toxin | cell reporter, cycloheximide protein synthesis inhibition counterscreen | max response, % | 12% of 300,000 active; in the data active = max response mostly above about 13%, no sharp cut-off; inactive = mostly below about 14%; note: read at 38.3 µM for the half of the compounds with a filed dose; 0% is about no effect
SARS PLpro yeast: qHTS of Yeast-based Assay for SARS-CoV PLP; S. cerevisiae expressing SARS-CoV PLpro, growth rescue; Potency, µM (series often up to 32.9 µM), for the others: at the highest dose activity, positive = growth rescue, hits mostly activators; 0.19% of 330,000 active; AID 485353, 2010; calls by dose curve; note: potency is the fitted concentration of half-maximal effect; 0% is about no effect; nearly all actives have a fitted effect of over 55% in size
The depositor's hits bear a star; i = inactive; ? = inconclusive; · = not tested or not shown; + = active, no number; [ ] = another dose, or the depositor's remark. Unless noted, calls come from the whole dose curve; as a rule, active = well fitted inhibition curve with a large enough effect; inconclusive = small, poorly fitted or top-dose-only effect, or another doubt; inactive = no such curve, though single readings can be large or run the other way.

SMILES	NS1 function inh	Shiga toxin inh	Pf growth 96h	Pf growth 48h	CHX counter	SARS PLpro yeast
COc1ccc2c(c1)CC/C(=C/c1ccncc1)C2=O	-17.6%	54.2	259.4%	-12.0%	31.9*	-61.4%
CSc1ncccc1C(=O)NCCc1ccccc1F	1.6%	0.9	-24.1%	32.7%	10.7	-1.3%
CCC(=O)Nc1cccc(NC(=S)NC(=O)c2ccccc2Cl)c1	-0.2%	36.7	?	78.1%	25.2*	-0.7%
Cn1c(SCC(=O)CC(=O)Nc2ccccc2)nnc1-c1ccc(O)cc1	?	2.2	11.7µM*	3.6%	-2.4	1.7%
COc1ccc(S(=O)(=O)N/N=C(/C)c2ccco2)cc1	-5.6%	130.2*	?	6.4%	55.6*	6.8%
O=C(Nc1ccc(N2CCOCC2)cc1)C1CC(=O)N(c2ccccc2)C1 (stereo not drawn)	0.6%	20.1	50.3%	6.5%	8.8	-0.8%
CCNC(=S)N(CCc1ccc(S(N)(=O)=O)cc1)C1CC(=O)N(c2ccccc2)C1=O (stereo not drawn)	-0.9%	1.6	10.4µM*	?	1.2	0.8%
CN(C)C(=O)C#Cc1ccccc1	-7.3%	1.7	0.0%	-2.3%	-3.6	-0.1%
Cn1c(CNC(=O)c2ccccc2F)nnc1SCC(=O)c1ccccc1	11.9%	-2.3	?	-3.6%	1.9	4.5%
COc1ccc([N+](=O)[O-])cc1NC(=O)C(C)OC(=O)Cn1[nH]c(=O)c2ccccc2c1=O (stereo not drawn)	·	·	23.1%	34.9%	·	3.4%
C/C(CCc1ccc2c(c1)OCO2)=N\NC(=O)c1ccccc1	5.8%	75.5*	7.8%	3.0%	35.5*	0.3%
Cc1[nH]c2ccccc2c1/C=C/c1nc2ccccc2c(=O)n1-c1ccc([N+](=O)[O-])cc1	14.0%	22.7	?	?	-1.2	2.5%
CC1=NN(C(=O)c2ccc(C)o2)C(O)(c2ccccc2)C1 (stereo not drawn)	-1.2%	+	56.0%	6.0%	30.0*	-19.8%
COc1ccc(C2c3ccc(O)cc3Oc3ncn(CCN4CCOCC4)c(=N)c32)cc1OC (stereo not drawn)	2.5%	-9.0	?	?	-1.1	0.7%
COc1ccc(Cl)cc1NC(=O)NN1CCN(C)CC1	-64.5%	-18.3	?	?	-1.0	-9.2%
CCCn1c(SCC(=O)N2CCCC(C)C2)nnc1-c1ccccn1 (stereo not drawn)	-1.0%	-15.0	-0.5%	-18.7%	-1.8	-0.1%
Cc1cc(NC(=O)CSc2nnc(NCc3ccccc3)s2)no1	3.3%	-3.5	93.4%	30.3%	-2.7	-0.1%
Cc1ccc(C(=O)OCC(=O)NCc2cccs2)cc1C	-1.8%	11.3	30.4%	39.9%	14.2*	-1.0%
COC(=O)C1=C(C)N(C2CCCCC2)C(=O)C1	1.2%	-13.5	1.85µM*	0.6%	-2.0	0.5%
O=C(Nc1c(-c2ccccc2)nc2ncccn12)c1cc2ccccc2oc1=O	?	-17.9	6.0%	5.4%	35.7*	9.3%
COc1ccc(-c2cccc(C3CC=CC4C3C(=O)N(Cc3ccccc3)C4c3ccc(C(F)(F)F)cc3)c2)cc1 (stereo not drawn)	-4.5%	-5.0	7.38µM*	6.57µM*	0.5	1.6%
COc1cc(/C=C/C(=O)NC(=O)c2ccccc2O)ccc1O	-5.2%	-22.4	-7.1%	?	-2.2	1.3%
COc1ccc(N=Nc2c(O)[nH]c(=S)[nH]c2=O)cc1	·	110.3*	13.6%	28.9%	31.1*	-3.8%
O=C(CCC1CCCCC1)Nc1nccs1	-0.2%	76.6*	52.4%	31.9%	29.4*	8.0%
O=C1CNC(=O)/C(=C\c2ccc(F)cc2)N1	0.1%	-5.2	14.7%	·	-2.5	-0.3%
SMILES	NS1 function inh	Shiga toxin inh	Pf growth 96h	Pf growth 48h	CHX counter	SARS PLpro yeast
CCOC(=O)C1CCN(C(=O)CSc2cc(=O)n(CC)c3ccccc23)CC1	-3.0%	-4.2	0.0033µM*	-28.3%	-0.4	-1.6%
COc1ccc(Nc2nc(-c3c[nH]c4ccccc34)cs2)cc1	19.4%	67.0	-100.2%	?	32.1*	-27.1%
COc1cc(OC)c(C2=Nc3ccc(Br)cc3C(c3ccccc3)N2CC(=O)NN)cc1OC (stereo not drawn)	·	-5.9	?	?	3.7	-2.8%
CC(C)OC(=O)CC(=O)CSc1nc2c(cc1C#N)CCCC2	-3.6%	81.7*	?	38.5%	36.8*	·
Cc1cccc(/C=N/Nc2cc(N3CCOCC3)nc(N3CCOCC3)n2)c1	11.7%	2.1	?	?	-3.0	-54.6%
Cc1ccc(S(=O)(=O)N2C[C@@H]3[C@H]4CC[C@H](C4)[C@@H]3[C@@H](C)[C@H]2c2ccn(Cc3ccccc3)c2)cc1	·	·	·	·	·	3.8%
CCOc1cccc(/C=C/c2ccc3cccc(O)c3n2)c1O	-5.8%	138.7*	8.28µM*	-3.5%[0.00184 µM]	26.7*	-3.7%
CCC(C)n1c(SCc2ccc([N+](=O)[O-])cc2)nc2ccsc2c1=O (stereo not drawn)	4.9%	-9.6	-11.1%	?	-2.6	-4.1%
COc1cccc(OCCCOc2ccccc2C(C)C)c1	7.2%	-19.6	-7.9%	?	-2.7	-5.0%
Cc1[nH]cnc1CSCCN	4.4%	-5.7	-23.2%	·	-2.9	3.8%
CC1=C([N+](=O)[O-])C(c2ccccc2)NC(=O)N1 (stereo not drawn)	5.1%	·	?	6.4%	-5.7	-4.3%
COc1ccc(/C=C/C(=O)c2c(O)ccc3c(C)cc(=O)oc23)cc1	5.8%	-8.1	i	10.4µM*	-2.6	27.3%
COc1cc(NC(=O)c2cccc(C)c2)ccc1NC(=O)c1cc2ccccc2o1	2.5%	48.9	44.0%	74.7%	13.1*	-0.2%
COc1ccccc1N(CC(=O)NCCSCc1ccco1)S(=O)(=O)c1ccccc1	-1.0%	-0.7	0.0%	?	-4.0	-0.5%
O=C(CC(=O)NCc1ccccc1)NCc1ccccc1	3.9%	26.9	22.7%	12.4%	-7.5	-7.0%
Cc1cc(C(=O)CSc2cccc[n+]2[O-])c(C)n1-c1ccc(OC(F)F)cc1	-155.6%	58.7*	?	-28.8%	54.4*	-2.9%
CC(C)CCc1noc(CN(CC2CCC2)CC2CCCO2)n1 (stereo not drawn)	-4.4%	7.8	-14.0%	?	8.4	-1.3%
Cc1ccc(C2C(=O)c3ccccc3C2=O)cc1	0.1%	10.8	-7.1%	-5.1%	18.5*	0.6%
COc1ccc(-c2cc(C(=O)N3CCc4ccccc4C3)no2)cc1	·	87.7*	?	12.5%	27.7*	-0.1%
Cc1noc(C)c1CC(=O)NC1CC(C)(C)Cc2c1cnn2-c1ccccc1 (stereo not drawn)	8.0%	-2.3	-1.5%	-13.5%	14.8	0.4%
COc1ccc(C)c2sc(=NC(=O)c3ccc(C(C)=O)cc3)n(C)c12	3.3%	66.7*	340.0%	274.1%	38.0*	-1.6%
CCCc1cc(=O)oc2cc(C)cc(OC(C)C(=O)NCC3CCC(C(=O)O)CC3)c12 (stereo not drawn)	4.1%	-1.2	?	0.0%	-1.5	4.1%
COc1ccc(C(=O)c2coc3c2C(=O)C(=O)c2ccccc2-3)cc1	-80.2%	75.7*	?	-47.1%	33.0*	-4.3%
Cc1ccnc(SCCn2c(N3CCN(c4ccccc4)CC3)nc3c2c(=O)[nH]c(=O)n3C)n1	-7.0%	6.7	4.65µM*	·	-2.8	2.0%
N#Cc1ccc(C(=O)NCC(c2ccco2)N2CCCCC2)cc1 (stereo not drawn)	1.0%	6.5	10.4µM*	·	-1.8	3.2%
NC(N)=N/N=C/c1ccccc1	2.8%	-13.2	-46.8%	·	-2.3	-4.3%
CC(Oc1cccc(Cl)c1)C(=O)Nc1cc(S(=O)(=O)N2CCOCC2)ccc1N1CCCC1 (stereo not drawn)	·	·	0.4%	-22.6%	·	1.3%
CN(C(=O)c1ccc2nc(N)sc2c1)c1ccccc1	22.6%	22.8	-28.9%	8.5%	0.9	-5.5%
